# Measured values from PubChem BioAssay AID1159580 (chemical genetic matrix, 2015).
# Screen size: about 5,500 compounds; about 2,000 (36%) were called active. Inconclusive results (about 18%) are left out. This is one part of the list. Values without a mark were called inactive. Cut-off read from the data, not from the text of the source: active = normalized growth mostly below about 0.91 (no sharp cut-off); inconclusive = no clear call, values can overlap the other calls; inactive = mostly above about 0.92.
# Experiment: chemical genetic growth profiling, strain panel (AID 1159580);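 note: tested at 20 µM; growth read once vehicle control cultures reached saturation at 30 °C; 1 = growth at the plate median or of vehicle wells; lower values mean less growth of the strain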
# Details: S. cerevisiae deletion strains, growth OD
# [1] = locus YDL101C, strain DUN1, hits give low values
# [2] = locus YHR030C, strain SLT2, hits give low values
# [3] = locus YMR307W, strain GAS1, hits give low values
# [4] = locus YAR019C, strain CDC15, hits give low values
# [5] = locus YBL105C, strain PKC1, hits give low values
# [6] = locus YBR135W, strain CKS1, hits give low values
# [7] = locus YBR136W, strain MEC1, hits give low values
# [8] = locus YBR160W, strain CDC28, hits give low values
# [9] = locus YDL017W, strain CDC7, hits give low values
# [10] = locus YDL028C, strain MPS1, hits give low values
# [11] = locus YDL108W, strain KIN28, hits give low values
# [12] = locus YDL132W, strain cdc53, hits give low values
# [13] = locus YDL214C, strain PRR2, hits give low values
# [14] = locus YDR052C, strain DBF4, hits give low values
# [15] = locus YDR054C, strain cdc34, hits give low values
# [16] = locus YDR226W, strain ADK1, hits give low values
# [17] = locus YDR477W, strain SNF1, hits give low values
# [18] = locus YER123W, strain YCK3, hits give low values
# [19] = locus YER133W, strain GLC7, hits give low values
# [20] = locus YFL009W, strain cdc4, hits give low values
# [21] = locus YFL029C, strain CAK1, hits give low values
# [22] = locus YFR003C, strain YPI1, hits give low values
# [23] = locus YFR019W, strain FAB1, hits give low values
# [24] = locus YFR028C, strain CDC14, hits give low values
# [25] = locus YGR040W, strain KSS1, hits give low values
# [26] = locus YGR052W, strain FMP48, hits give low values
# [27] = locus YGR092W, strain DBF2, hits give low values
# [28] = locus YHR079C, strain IRE1, hits give low values
# [29] = locus YHR082C, strain KSP1, hits give low values
# [30] = locus YHR205W, strain SCH9, hits give low values
# [31] = locus YIL147C, strain SLN1, hits give low values
# [32] = locus YJL095W, strain BCK1, hits give low values
# [33] = locus YJL128C, strain PBS2, hits give low values
# [34] = locus YJL157C, strain FAR1, hits give low values
# [35] = locus YJR016C, strain ILV3, hits give low values
# [36] = locus YJR066W, strain TOR1 (second series), hits give low values
# [37] = locus YJR066W, strain TOR1, hits give low values
# [38] = locus YKL048C, strain ELM1, hits give low values
# [39] = locus YKL067W, strain YNK1, hits give low values
# [40] = locus YKL101W, strain HSL1, hits give low values
# [41] = locus YKL193C, strain SDS22, hits give low values
# [42] = locus YKL203C, strain TOR2, hits give low values
# [43] = locus YLR113W, strain HOG1, hits give low values
# [44] = locus YLR133W, strain CKI1, hits give low values
# [45] = locus YLR403W, strain SFP1, hits give low values
# [46] = locus YML070W, strain DAK1, hits give low values
# [47] = locus YMR001C, strain CDC5, hits give low values
# [48] = locus YMR205C, strain PFK2 (second series), hits give low values
# [49] = locus YMR277W, strain FCP1, hits give low values
# [50] = locus YNL006W, strain LST8, hits give low values
# [51] = locus YNL020C, strain ARK1, hits give low values
# [52] = locus YNL161W, strain CBK1, hits give low values
# [53] = locus YNL183C, strain NPR1, hits give low values
# [54] = locus YNL207W, strain RIO2, hits give low values
# [55] = locus YNL222W, strain SSU72, hits give low values
# [56] = locus YNL307C, strain MCK1 (second series), hits give low values
# [57] = locus YOL078W, strain AVO1, hits give low values
# [58] = locus YOL136C, strain PFK27, hits give low values
# [59] = locus YOR061W, strain CKA2, hits give low values
# [60] = locus YOR119C, strain RIO1, hits give low values
# [61] = locus YOR231W, strain MKK1, hits give low values
# [62] = locus YOR329C, strain SCD5, hits give low values
# [63] = locus YPL031C, strain PHO85, hits give low values
# [64] = locus YPL153C, strain RAD53, hits give low values
# [65] = locus YPL204W, strain HRR25, hits give low values
# [66] = locus YPL209C, strain IPL1, hits give low values
# [67] = locus YPL256C, strain CLN2, hits give low values
# [68] = locus YPR025C, strain CCL1, hits give low values
# [69] = locus YPR106W, strain ISR1, hits give low values
# [70] = locus YPR111W, strain DBF20, hits give low values
# [71] = strain NNK1, hits give low values
# [72] = strain TSCII, hits give low values
compound,measurement,setting,value
CSc1c(C#N)c(-c2cccs2)nn1C,normalized growth,"locus YAL013W, strain DEP1, hits give low values",0.934
same,normalized growth,"locus YBR229C, strain ROT2, hits give low values",0.935
same,normalized growth,[1],0.934
same,normalized growth,"locus YDR150W, strain NUM1, hits give low values",0.86
same,normalized growth,"locus YEL061C, strain CIN8, hits give low values",0.924
same,normalized growth,"locus YGR078C, strain PAC10, hits give low values",0.913 (active)
same,normalized growth,[2],0.505 (active)
same,normalized growth,"locus YHR087W, strain rtc3, hits give low values",0.898 (active)
same,normalized growth,"locus YJL187C, strain SWE1, hits give low values",1.02
same,normalized growth,"locus YJR043C, strain POL32, hits give low values",0.978
same,normalized growth,"locus YJR075W, strain HOC1, hits give low values",0.89 (active)
same,normalized growth,"locus YLR039C, strain RIC1, hits give low values",0.87
same,normalized growth,"locus YLR058C, strain SHM2 (second series), hits give low values",0.92 (active)
same,normalized growth,"locus YLR085C, strain ARP6, hits give low values",0.784
same,normalized growth,"locus YLR262C, strain YPT6, hits give low values",0.879
same,normalized growth,"locus YML094W, strain GIM5, hits give low values",0.911
same,normalized growth,"locus YMR219W, strain ESC1, hits give low values",0.945
same,normalized growth,"locus YMR263W, strain SAP30, hits give low values",0.949
same,normalized growth,[3],0.983
same,normalized growth,"locus YNL153C, strain GIM3, hits give low values",0.959
same,normalized growth,"locus YNL298W, strain CLA4 (second series), hits give low values",0.804 (active)
same,normalized growth,"locus YNL322C, strain KRE1, hits give low values",0.931 (active)
same,normalized growth,"locus YNR030W, strain Alg12, hits give low values",0.859 (active)
same,normalized growth,"locus YPL055C, strain LGE1, hits give low values",0.917
same,normalized growth,"locus YPL241C, strain CIN2, hits give low values",0.886
same,normalized growth,"locus YPR135W, strain CTF4, hits give low values",0.509 (active)
CSc1cc(-c2ccncc2)nc(-c2cccs2)c1,normalized growth,[4],0.953
same,normalized growth,[5],0.964
same,normalized growth,[6],0.957
same,normalized growth,[7],0.961
same,normalized growth,[8],0.952
same,normalized growth,[9],0.959
same,normalized growth,[10],0.965
same,normalized growth,[1],0.971
same,normalized growth,[11],0.96
same,normalized growth,[12],0.961
same,normalized growth,[13],0.965
same,normalized growth,[14],0.965
same,normalized growth,[15],0.957
same,normalized growth,[16],0.951
same,normalized growth,[17],0.941
same,normalized growth,[18],0.928
same,normalized growth,[19],0.927
same,normalized growth,[20],0.975
same,normalized growth,[21],0.952
same,normalized growth,[22],0.96
same,normalized growth,[23],0.965
same,normalized growth,[24],0.952
same,normalized growth,[25],0.928
same,normalized growth,[26],1.05
same,normalized growth,[27],0.89
same,normalized growth,[2],1.03
same,normalized growth,[28],0.953
same,normalized growth,[29],1.02
same,normalized growth,[30],0.997
same,normalized growth,[31],0.962
same,normalized growth,[32],0.982
same,normalized growth,[33],0.963
same,normalized growth,[34],0.938
same,normalized growth,[35],0.985
same,normalized growth,[36],0.95
same,normalized growth,[37],0.993
same,normalized growth,[38],0.966
same,normalized growth,[39],0.951
same,normalized growth,[40],0.961
same,normalized growth,[41],0.958
same,normalized growth,[42],1
same,normalized growth,[43],0.92
same,normalized growth,[44],0.962
same,normalized growth,[45],1.01
same,normalized growth,[46],0.929
same,normalized growth,[47],0.964
same,normalized growth,[48],0.963
same,normalized growth,[49],0.961
same,normalized growth,[50],0.969
same,normalized growth,[51],0.954
same,normalized growth,[52],0.952
same,normalized growth,[53],0.97
same,normalized growth,[54],0.945
same,normalized growth,[55],0.951
same,normalized growth,[56],0.952
same,normalized growth,[57],0.96
same,normalized growth,[58],0.956
same,normalized growth,[59],0.963
same,normalized growth,[60],0.984
same,normalized growth,[61],0.921
same,normalized growth,[62],0.966
same,normalized growth,[63],0.927
same,normalized growth,[64],0.925
same,normalized growth,[65],0.951
same,normalized growth,[66],0.954
same,normalized growth,[67],0.939
same,normalized growth,[68],0.963
same,normalized growth,[69],0.959
same,normalized growth,[70],0.947
same,normalized growth,[71],0.965
same,normalized growth,[72],0.951
NCC(CP(=O)(O)O)c1ccc(Cl)cc1 (centres undefined),normalized growth,"locus YAL040C, strain CLN3, hits give low values",1.04
same,normalized growth,"locus YCL061C, strain MRC1 (second series), hits give low values",0.978
same,normalized growth,"locus YDR363W, strain ESC2, hits give low values",0.99
same,normalized growth,"locus YER002W, strain NOP16, hits give low values",0.991
same,normalized growth,"locus YGR229C, strain SMI1, hits give low values",0.963
same,normalized growth,[3],0.995
same,normalized growth,"locus YNL128W, strain TEP1, hits give low values",0.987
same,normalized growth,"locus YNL175C, strain NOP13, hits give low values",0.986
same,normalized growth,"locus YNL197C, strain WHI3, hits give low values",0.998
same,normalized growth,"locus YNL224C, strain SQS1, hits give low values",1
same,normalized growth,"locus YOR083W, strain WHI5 (second series), hits give low values",0.98
CC(C)c1ccc(NCC(O)CSc2ccccc2)cc1 (centres undefined),normalized growth,[4],0.956
same,normalized growth,[5],0.957
same,normalized growth,[6],0.952
same,normalized growth,[7],0.952
same,normalized growth,[8],0.966
same,normalized growth,[9],0.969
same,normalized growth,[10],0.955
same,normalized growth,[1],0.951
same,normalized growth,[11],0.943
same,normalized growth,[12],0.948
same,normalized growth,[13],0.808
same,normalized growth,[14],0.974
same,normalized growth,[15],0.947
same,normalized growth,[16],0.983
same,normalized growth,[17],0.805
same,normalized growth,[18],0.755
same,normalized growth,[19],0.796
same,normalized growth,[20],0.952
same,normalized growth,[21],0.952
same,normalized growth,[22],0.959
same,normalized growth,[23],0.928
same,normalized growth,[24],0.957
same,normalized growth,[25],0.801
same,normalized growth,[26],0.717
same,normalized growth,[27],0.696
same,normalized growth,[2],0.655 (active)
same,normalized growth,[28],0.7
same,normalized growth,[29],0.733
same,normalized growth,[30],0.756
same,normalized growth,[31],0.952
same,normalized growth,[32],0.708
same,normalized growth,[33],0.968
same,normalized growth,[34],0.845
same,normalized growth,[35],0.962
same,normalized growth,[36],0.819
same,normalized growth,[37],0.786
same,normalized growth,[38],0.731 (active)
same,normalized growth,[39],0.834
same,normalized growth,[40],0.746
same,normalized growth,[41],0.944
same,normalized growth,[42],0.814
same,normalized growth,[43],0.405 (active)
same,normalized growth,[44],0.843
same,normalized growth,[45],0.842
same,normalized growth,[46],0.766
same,normalized growth,[47],0.956
same,normalized growth,[48],0.815
same,normalized growth,[49],0.953
same,normalized growth,[50],0.962
same,normalized growth,[51],0.812
same,normalized growth,[52],0.963
same,normalized growth,[53],0.64
same,normalized growth,[54],0.951
same,normalized growth,[55],0.953
same,normalized growth,[56],0.802
same,normalized growth,[57],0.958
same,normalized growth,[58],0.781
same,normalized growth,[59],0.856
same,normalized growth,[60],0.761
same,normalized growth,[61],0.634
same,normalized growth,[62],0.964
same,normalized growth,[63],0.74
same,normalized growth,[64],0.741
same,normalized growth,[65],0.696
same,normalized growth,[66],0.964
same,normalized growth,[67],0.621 (active)
same,normalized growth,[68],0.957
same,normalized growth,[69],0.94
same,normalized growth,[70],0.936
same,normalized growth,[71],0.913
same,normalized growth,[72],0.954
